The panel holds about 83,000 compounds, 20% with a hit somewhere; the sample as a whole holds those more often.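 Testing used 96-well plates and a 48-hour single-concentration exposure. Example: -40 means 40% of the starting cells died.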 A number with no mark means an inactive call. Active and inactive are the calls of the source. Rule for the calls: active = growth percent below 10; inactive = the rest.
Columns and labels:
Assay in all cases: NCI-60 one-dose screen, 48 h (100 = growth as untreated, 0 = no growth, -100 = all killed)
Conditions in all cases: 10 µM unless noted
HCT-15 colon = system: HCT-15 colon
HT29 colon = system: HT29 colon
SNB-75 CNS = system: SNB-75 CNS
SNB-19 CNS = system: SNB-19 CNS
U251 CNS = system: U251 CNS
PC-3 prostate = system: PC-3 prostate
SK-MEL-5 melanoma = system: SK-MEL-5 melanoma
UACC-62 melanoma = system: UACC-62 melanoma
LOX IMVI melanoma = system: LOX IMVI melanoma
SK-MEL-28 melanoma = system: SK-MEL-28 melanoma
SK-MEL-2 melanoma = system: SK-MEL-2 melanoma
EKVX NSCLC = system: EKVX NSCLC
SN12C renal = system: SN12C renal
UO-31 renal = system: UO-31 renal
TK-10 renal = system: TK-10 renal
ACHN renal = system: ACHN renal
CAKI-1 renal = system: CAKI-1 renal
A498 renal = system: A498 renal
CCRF-CEM leukemia = system: CCRF-CEM leukemia
MOLT-4 leukemia = system: MOLT-4 leukemia

Structure (SMILES)	growth (HCT-15 colon)	growth (HT29 colon)	growth (SNB-75 CNS)	growth (SNB-19 CNS)	growth (U251 CNS)	growth (PC-3 prostate)	growth (SK-MEL-5 melanoma)	growth (UACC-62 melanoma)	growth (LOX IMVI melanoma)	growth (SK-MEL-28 melanoma)	growth (SK-MEL-2 melanoma)	growth (EKVX NSCLC)	growth (SN12C renal)	growth (UO-31 renal)	growth (TK-10 renal)	growth (ACHN renal)	growth (CAKI-1 renal)	growth (A498 renal)	growth (CCRF-CEM leukemia)	growth (MOLT-4 leukemia)
Oc1c(C(Nc2cccc3ccccc23)c2ccccc2)ccc2cccnc12 (stereo not given)	28.1%	29.3%	72.2%	51.7%	20.6%	38.1%	43.9%	14.7%	15.3%	57.6%	0.608% (active)	31%	38.9%	20.4%	46%	22.1%	12.7%	36.7%	13.2%	-11.9% (active)
CN1C(=O)C(C(=O)/C=C/c2ccccc2C(=O)O)C(=O)N(C)C1=O	110%	98.8%	86.7%	105%	97%	96.4%	108%	95%	94.7%	109%	106%	105%	101%	87%	102%	108%	90%	104%	91.9%	97.1%
Cc1ccc(Nc2cccc3ccccc23)cc1	79.1%	83.9%	79.7%	90.3%	90.8%	73.9%	96.1%	85.4%	79.9%	98.5%	93.3%	101%	96.6%	45.5%	59.7%	84.8%	63.3%	83.3%	84.8%	77.3%
c1ccc(-c2nnn(-c3ccccc3)n2)cc1	114%	104%	90.4%	101%	99.1%	103%	104%	94.1%	116%	110%	94.7%	93.2%	103%	81.3%	147%	105%	92.9%	119%	95.2%	91.2%
COc1ccc(Oc2nc(Nc3ccc(N4CCOCC4)cc3)ncc2NC(=O)Nc2cccc(OC)c2)cc1	84%	54.2%	80.1%	72%	48.8%	48.4%	22.5%	46.8%	76.7%	61.4%	39.2%	84.6%	50.7%	75.8%	75.9%	68%	62.2%	66.3%	68.1%	40.4%
CO[C@H](C(=O)[C@@H](O)[C@@H](C)O)[C@@H]1Cc2cc3cc(O[C@H]4C[C@@H](O[C@H]5C[C@@H](O)[C@H](O)C(C)O5)[C@H](O)C(C)O4)c(C)c(O)c3c(O)c2C(=O)[C@H]1O[C@H]1C[C@@H](O[C@H]2C[C@@H](O[C@H]3C[C@](C)(O)C(=O)C(C)O3)[C@@H](O)C(C)O2)[C@H](O)C(C)O1 (stereo not given in full)	20.2%	-13.9% (active)	-65.5% (active)	10.8%	2.98% (active)	6.86% (active)	-32.2% (active)	-30.7% (active)	-5.83% (active)	-18.8% (active)	-57.6% (active)	0.189% (active)	13.6%	-11.3% (active)	-10.9% (active)	2.84% (active)	1.12% (active)	-33% (active)	10.3%	1.04% (active)
Cc1cc(-c2ccccc2)on1	101%	106%	99.2%	104%	108%	97.7%	109%	110%	99.4%	109%	107%	103%	103%	82.5%	110%	103%	98.2%	126%	97.8%	92.4%
Fc1cc(-c2cnc3nonc3n2)c(Cl)cc1Cl	51%	87.9%	99.9%	90.4%	109%	85.3%	98.3%	82.3%	101%	91.8%	102%	102%	91.8%	-28.3% (active)	72.4%	18.1%	85%	95.7%	-12.7% (active)	20.2%

Reference: PubChem BioAssay (NCI)
